Substitutions are numbered along the chain they refer to.

Assay in all cases: yeast three-hybrid, YBZ-1, SC-Leu-His + 0.5 mM 3-AT, 4 days
Holding throughout (conditions): tags: N-Gal4 AD-HA kept; label: inside an RPR1-promoter hybrid RNA with tandem MS2 sites; ssRNA

One test has as its target PUM1 PUF domain R5-MRN (Homo sapiens, UniProt Q14671 828-1176, C1007M;Q1011N). An outline of the steps: (§1)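 A centromeric plasmid in strain YBZ-1 co-expressed Pumilio-1 PUF domain libraries, randomized at the three base-contacting residues of each repeat, with matching RNA elements; the strain carries a LexA–MS2 coat fusion and a HIS3 reporter. After four days on SC-Leu (input) or SC-Leu-His + 0.5 mM 3-AT (selection), the repeat regions were PCR-amplified and Illumina-sequenced. The interaction score is the log change in variant frequency from input to selection, using log2 and a pseudocount of 1 where absent.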

The target of the next test is T1, PUM1 PUF domain R6-SFS (Homo sapiens, UniProt Q14671 828-1176, N1043S;Y1044F;Q1047S).
T1 sequence: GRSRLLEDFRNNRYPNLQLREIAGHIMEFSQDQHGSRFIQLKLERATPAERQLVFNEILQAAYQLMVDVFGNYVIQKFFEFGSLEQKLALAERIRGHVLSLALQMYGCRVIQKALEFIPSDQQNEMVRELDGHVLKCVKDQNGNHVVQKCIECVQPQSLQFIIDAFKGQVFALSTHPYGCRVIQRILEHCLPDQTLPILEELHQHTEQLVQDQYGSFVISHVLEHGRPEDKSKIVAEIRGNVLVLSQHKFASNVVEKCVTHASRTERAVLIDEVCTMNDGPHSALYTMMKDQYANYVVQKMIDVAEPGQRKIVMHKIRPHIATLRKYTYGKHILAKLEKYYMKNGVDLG
The method, boiled down: as §1

The target in a further test is PUM1 PUF domain R3-YFG (Homo sapiens, UniProt Q14671 828-1176, C935Y;R936F;Q939G). The method, boiled down: as §1
For a further test, the target named is PUM1 PUF domain R8-KRR (Homo sapiens, UniProt Q14671 828-1176, N1122K;Y1123R;Q1126R). The method, boiled down:
as §1

Another test deals with T2, PUM1 PUF domain R6-NWP (Homo sapiens, UniProt Q14671 828-1176, Y1044W;Q1047P).
T2 sequence: T1 sequence with S216N, F217W, S220P
The method, boiled down: as §1

For another test, the target named is T3, PUM1 PUF domain R6-VWQ (Homo sapiens, UniProt Q14671 828-1176, N1043V;Y1044W).
T3 sequence: T1 sequence with S216V, F217W, S220Q
An outline of the steps:
as §1

Another test addresses PUM1 PUF domain R1-NRR (Homo sapiens, UniProt Q14671 828-1176, S863N;Q867R). An outline of the steps: as §1
The next test has as its target PUM1 PUF domain R8-RSR (Homo sapiens, UniProt Q14671 828-1176, N1122R;Y1123S;Q1126R). The method, boiled down:
as §1

A further test concerns the target PUM1 PUF domain R4-GPQ (Homo sapiens, UniProt Q14671 828-1176, N971G;H972P). The method, boiled down:
as §1

For “GGCUAGAACUAGUGGAUCCCCCGGCGCCCGGCGGCUCGAGCCCGGGUAAGUGUAAAUAGUCUGCAUGCCGCCGGGCGCCAUGCCUGCAGGUCGACUCUAGAAAACAUG”, the binding signal with PUM1 PUF domain R5-MRN is 3.24 log2 enrichment (interaction score); with PUM1 PUF domain R6-SFS, 4.67 log2 enrichment (interaction score); in the test with PUM1 PUF domain R3-YFG it was 4.07 log2 enrichment (interaction score); in the test with PUM1 PUF domain R8-KRR, 3.15 log2 enrichment (interaction score); with PUM1 PUF domain R6-NWP it was 2.64 log2 enrichment (interaction score). With “GGCUAGAACUAGUGGAUCCCCCGGCGCCCGGCGGCUCGAGCCCGGGUAAGUGAAAAUAGUCUGCAUGCCGCCGGGCGCCAUGCCUGCAGGUCGACUCUAGAAAACAUG”, the binding signal in the test with PUM1 PUF domain R6-VWQ is 8.55 log2 enrichment (interaction score).

With “GGCUAGAACUAGUGGAUCCCCCGGCGCCCGGCGGCUCGAGCCCGGGUAAGUGUAAAUUGUCUGCAUGCCGCCGGGCGCCAUGCCUGCAGGUCGACUCUAGAAAACAUG”, in the test with PUM1 PUF domain R1-NRR, the binding signal was 2.34 log2 enrichment (interaction score).

Consider “GGCUAGAACUAGUGGAUCCCCCGGCGCCCGGCGGCUCGAGCCCGGGUAAGUGUAAAUCGUCUGCAUGCCGCCGGGCGCCAUGCCUGCAGGUCGACUCUAGAAAACAUG”, for which the binding signal with PUM1 PUF domain R1-NRR was 3.87 log2 enrichment (interaction score). Consider “GGCUAGAACUAGUGGAUCCCCCGGCGCCCGGCGGCUCGAGCCCGGGUAAGCGUAAAUAGUCUGCAUGCCGCCGGGCGCCAUGCCUGCAGGUCGACUCUAGAAAACAUG”, for which the binding signal with PUM1 PUF domain R8-RSR is 2.47 log2 enrichment (interaction score); with PUM1 PUF domain R8-KRR it was 5.14 log2 enrichment (interaction score). Consider “GGCUAGAACUAGUGGAUCCCCCGGCGCCCGGCGGCUCGAGCCCGGGUAAGUGGAAAUAGUCUGCAUGCCGCCGGGCGCCAUGCCUGCAGGUCGACUCUAGAAAACAUG”, for which, in the test with PUM1 PUF domain R6-NWP, the binding signal is 2.26 log2 enrichment (interaction score). On to “GGCUAGAACUAGUGGAUCCCCCGGCGCCCGGCGGCUCGAGCCCGGGUAAGUGUACAUAGUCUGCAUGCCGCCGGGCGCCAUGCCUGCAGGUCGACUCUAGAAAACAUG”, for which, in the test with PUM1 PUF domain R4-GPQ, the binding signal was 2.42 log2 enrichment (interaction score).
